Source: PubChem BioAssay (EPA / NIEHS)
Activity calls are given as the source filed them. How the source made its calls: active means hit-call score of the fitted dose curve at least 0.9, where 1 is the maximum; inactive means score below 0.9.

Read-out: NAD(P)H dehydrogenase [quinone] 1 (NQO1), NQO1 (gene 1728)
Assay: LTEA_HepaRG_NQO1: Life Technologies and Expression Analysis (LTEA) Assay for NAD(P)H dehydrogenase [quinone] 1 (NQO1) using HepaRG (AID 2283526)
Conditions: mRNA level, 48 h; actives raise or lower the signal
Description: LTEA_HepaRG is a cell based, multiplexed-readout assay that uses HepaRG, a human liver cell line, with measurements taken at 48 hours after chemical dosing on a 96-well plate.LTEA_HepaRG_NQO1 is one of 102 assay component(s) measured in the LTEA HepaRG cell culture assay. It is a marker of Diseases associated with NQO1 include Tardive Dyskinesia and Childhood Leukemia.Data from the assay component LTEA_HepaRG_NQO1 was analyzed into 1 endpoint. This assay endpoint, LTEA_HepaRG_NQO1, was analyzed with bidirectional fitting relative to DMSO as the negative control and baseline of activity. Using a type of inducible reporter, measures of mRNA induction for gain or loss-of-signal activity can be used to understand regulation of transcription factor activity. To generalize the intended target to other relatable targets, this assay endpoint is annotated to the oxidoreductase intended target family, where the subfamily is quinone-acceptor.
A total of 1060 chemcials from the ToxCast library were tested in eight-point concentration-response experiments. Cell culture and cytotoxicity assays were conducted at Thermo Fisher Scientific's Custom Services facility (Madison, WI). A single lot of human HepaRG cells (Thermo Fisher Scientific, Frederick, MD) was used for the cell culture experiments. 96-well format collagen type I coated plates of human HepaRG cells were prepared using established methods. Briefly, cryopreserved HepaRG cells were thawed, plated at a density of approximately 100,000 cells/well in HepaRG Thaw, Plate, and General Purpose media (HPRG770, Thermo Fisher Scientific), and incubated for 48 hours. 0.5% DMSO was selected as vehicle control to balance the requisite need of DMSO in HepaRG cultures to maintain differentiation (for example, baseline metabolism, proportions of hepatocytes vs. cholangiocytes), while enabling further hepatic receptor pathway activation (for example, PXR and CAR) in response to chemical exposure. 48 hours after plating, the culture medium was replaced with HepaRG Serum-Free Incudtion Media. Cells were exposed to each test chemical in duplicate and maintained in CO2 incubators for another 48 hours. Chemical plates were thawed to room temperature and 200x concentrations of treatment groups were prepared. 8-point conentration-reponse curves were made with the highest exposure at 100 uM, followed by half-log dilutions, all in 0.5% DMSO. Each test plate contained variouse controls, induction positive controls (1mM phenobarbital), cytotoxicity positive controls ([…] aflatoxin B1), vehicle controls (0.5% DMSO), and total lysis controls (0.5% DMSO). Cell morphology images were taken using an Essen IncuCyte FLR automated microscope, with six 96-well plates imaged in about 24 minutes. Images were captured and exported and JPEG files. Spent culture media was transfered to black-well plates for the LDH assay, and remaining media was sorted at -80 C for later use. Cells were treated with RLT buffer and frozen until shipped for gene expression analysis. Total RNA was isolated from the cell suspension in 75 uL of Buffer RLT (Qiagen, Germantown, MD 20874) by Quintiles/Expression Analysis (Durham, NC) using a custom isolation procedure. Total RNA from each plate well was transferred to a preamplification plate. Fluidigm's 96.96 Dynamic ArrayTM (Fluidigm, Amsterdam, the Netherlands) technology was used for gene expression analyses by quantitative reverse transcription polymerase chain reaction (qRT-PCR, performed by Quintiles/Expression Analysis, Durham, NC)89. Standard TaqManTM Assays (Applied Biosystems/ThermoFisher Scientific, Foster City, CA) were used to assess the expression of 93 genes selected based on their selectivity and sensitivity to important hepatic receptors known to be modulated by environmental chemicals; importance in human hepatocyte functionality; and hepatotoxicity. […]

Row | Compound | outcome | AC50
1 | CC(C)(C)C(O)(CCc1ccc(Cl)cc1)Cn1cncn1 (stereo not given) | inactive | –
2 | CC(O)CCO (stereo not given) | inactive | –
3 | Nc1ccc([N+](=O)[O-])cc1 | inactive | –
4 | Oc1ccccc1Cl | inactive | –
5 | O=C1CCCO1 | – | 50 µM (active)
6 | CC(C)(C)OOC(=O)c1ccccc1 | inactive | –
7 | CC(C)COC(=O)c1ccccc1C(=O)OCC(C)C | inactive | –
8 | N#CC(Br)Br | inactive | –
9 | ClC1=C(Cl)[C@]2(Cl)[C@H]3[C@H]([C@@H]4C=C[C@H]3C4)[C@@]1(Cl)C2(Cl)Cl | inactive | –
10 | Cc1ccc(N=C=O)cc1N=C=O | – | 38.9 µM (active)
11 | CCCCCCCCCCCCCN1CC(C)OC(C)C1 (stereo not given) | inactive | –
12 | CC(C)(OOC(C)(C)c1ccccc1)c1ccccc1 | inactive | –
13 | CCNS(=O)(=O)C(F)(F)C(F)(F)C(F)(F)C(F)(F)C(F)(F)C(F)(F)C(F)(F)C(F)(F)F | inactive | –
14 | ClC1=C(Cl)C2(Cl)C3C(Cl)C=CC3C1(Cl)C2(Cl)Cl (stereo not given) | inactive | –
15 | Cc1cccc(N)c1N | inactive | –
16 | OCCCl | inactive | –
17 | CC(C)N(Cc1ccccc1)C(=O)C(C)(C)C | inactive | –
18 | CC(C)(C)OOC(C)(C)CCC(C)(C)OOC(C)(C)C | inactive | –
19 | Clc1ccc(C(c2ccc(Cl)cc2)C(Cl)(Cl)Cl)cc1 | inactive | –
20 | O=[N+]([O-])C(Br)(CO)CO | inactive | –

Row | Compound | outcome | AC50
21 | CCOC(=O)[C@]1(c2ccccc2)Oc2ccccc2[C@@H]1N | inactive | –
22 | O=C(N[C@H](c1ccccc1)[C@@H]1CN2CCC1CC2)c1c(Cl)ccc(C(F)(F)F)c1Cl | inactive | –
23 | Oc1ccc2ccc3cccc4ccc1c2c34 | inactive | –
24 | CCC[CH2][Sn]([Cl])([CH2]CCC)[CH2]CCC | – | 15.8 µM (active)
25 | Cc1ccc(N)cc1 | inactive | –
26 | Nc1ccc(Cl)cc1N | – | 78 µM (active)
27 | [As]#[In] | inactive | –
28 | CCN(CC)CCO | inactive | –
29 | CCCSC(=O)N(CCC)CCC | inactive | –
30 | O=P(OCCCl)(OCCCl)OCCCl | inactive | –
31 | C[C@]12C=CC3=C4CCC(=O)C=C4CC[C@H]3[C@@H]1CC[C@@H]2O | inactive | –
32 | Cn1cc(-c2ccccc2)c(=O)c(-c2cccc(C(F)(F)F)c2)c1 | inactive | –
33 | O=C(Oc1ccc(Br)cc1)N1CCN2CCC1CC2 | inactive | –
34 | CNC(=O)Oc1cccc2c1OC(C)(C)C2 | inactive | –
35 | CC(C)(O)c1cnn2c(-c3ccc(F)c(-c4c(F)cccc4C#N)c3)cnc2n1 | inactive | –
36 | c1ccc2c(c1)oc1ccccc12 | inactive | –
37 | C[N+](C)(C)CC1CO1 (stereo not given) | inactive | –
38 | CCCCCCCCn1sccc1=O | inactive | –
39 | CN(C)c1ccccc1 | inactive | –
40 | Nc1ccc(Cc2ccc(N)cc2)cc1 | inactive | –
